RGS4 inh – blocks human RGS4-accelerated GTP hydrolysis | Potency, µM (highest dose often 114 µM), for the others: at the top dose activity change, negative = inhibition, most hits filed as inhibitors | P49798 | AID 504845 | Transcreener GDP fluorescence polarization, RGS4-accelerated GTP hydrolysis | actives 0.039% (n = 390,000); further: on the % scale 0 is the no-effect control and ±100 the full control effect; nearly all actives have a fitted effect of over 75% in size
Target sequence (P49798 whole entry, looked up): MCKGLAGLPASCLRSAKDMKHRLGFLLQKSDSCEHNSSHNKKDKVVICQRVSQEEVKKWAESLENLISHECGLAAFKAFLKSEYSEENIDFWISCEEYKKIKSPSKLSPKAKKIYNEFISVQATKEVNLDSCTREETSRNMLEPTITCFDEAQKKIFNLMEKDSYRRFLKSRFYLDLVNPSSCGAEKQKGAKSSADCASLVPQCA
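MLSMR compounds (23 nl, pin-transferred) preincubated 10 min at room temperature with a 500nM (2x) first reagent, then RGS4 at 900nM (2x) plus Transcreener GDP mix added; fluorescence polarization (620/688 nm) read before and after 90 min at 30 °C.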
PTAP TSG101 blk – blocks PTAP/TSG101 interaction to inhibit HIV-1 budding. Q99816. Fluorescence polarization, FITC-PTAP peptide / Tsg101 binding. Potency, µM (doses to about 115 µM), for inactives: at the top dose activity change, negative = inhibition, actives largely listed as inhibitors. 340,000 tested, under 10 active; active means well fitted inhibition curve with a large enough effect in the main read-out, with a control signal flat, not every such curve was filed as active; inconclusive means small, poorly fitted or top-dose-only effect, or effect the other way, or a change in a side signal; inactive means no such curve, though single readings can be large or run the other way; further: % of control where 0% means no effect
Target sequence (Q99816 whole entry, looked up): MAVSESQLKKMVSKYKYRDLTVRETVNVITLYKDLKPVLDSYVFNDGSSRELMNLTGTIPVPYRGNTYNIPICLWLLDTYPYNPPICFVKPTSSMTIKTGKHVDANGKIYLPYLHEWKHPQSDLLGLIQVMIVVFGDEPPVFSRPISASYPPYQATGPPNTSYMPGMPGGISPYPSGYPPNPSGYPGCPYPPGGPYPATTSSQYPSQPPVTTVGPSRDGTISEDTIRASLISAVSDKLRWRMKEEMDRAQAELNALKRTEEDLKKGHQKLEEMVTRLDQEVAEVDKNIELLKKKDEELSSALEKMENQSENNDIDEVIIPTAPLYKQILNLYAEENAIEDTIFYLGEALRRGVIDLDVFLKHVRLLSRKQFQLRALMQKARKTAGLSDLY
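FP read-out: FITC-PTAP peptide, 50 nM final, binding Tsg101 binding domain, 10 uM final; 20 min, r.t.; 10 mM HEPES pH 7.5, 0.15 M NaCl, 0.01% Tween 20, 3 mM EDTA, 0.1 mM TCEP.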
KB-3-1 cytotox – kills parental KB-3-1 adenocarcinoma cells; actives 1.4% (n = 400,000); Potency, µM (highest dose often 46.1 µM), actives largely listed as cytotoxic; KB-3-1 viability, CellTiter-Glo ATP luminescence, 72 h; AID 1347075; further: on the % scale 0 is the no-effect control and ±100 the full control effect; nearly all actives have a fitted effect of over 60% in size
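Luminescent ATP read-out (CellTiter-Glo) measures survival of drug-naive KB-3-1 cells after 72 h compound exposure at 37 °C. Titration series was screened from lowest to highest concentration, with DMSO vehicle plates as background controls.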
SW480 rereplic – induces DNA re-replication in SW480 colon adenocarcinoma cells; AID 624297; actives 1.8% (n = 340,000); Potency, µM (doses to about 46.1 µM), for inactives: at the highest dose re-replication activation, actives largely listed as activators; SW480 DNA re-replication, Hoechst DNA content imaging, 48 h; further: % of control where 0% means no effect; nearly all actives have a fitted effect of over 55% in size
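Per well, 250 cells were exposed to pinned compound for 48 hr. Nuclear DNA was visualised with Hoechst (40 min, 37 C) and total object intensity recorded by fluorescence scanning.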
MCF10A rereplic – inducers of DNA re-replication in MCF 10A breast cells; MCF 10A DNA re-replication, Hoechst nuclear intensity, 48 h; Potency, µM (titrated, usually from 46.1 µM), for inactives: at the highest dose activity, positive = re-replication, actives largely listed as activators; actives 2.9% (n = 350,000); AID 624296; further: % of control where 0% means no effect; nearly all actives have a fitted effect of over 50% in size
KB-V1 MDR tox – KB-V1 MDR subline cytotoxicity. KB-V1 MDR cells viability, CellTiter-Glo, 72 h. Potency, µM (titrated, usually from 46.1 µM), hits mostly cytotoxic. actives 3.4% (n = 400,000); further: on the % scale 0 is the no-effect control and ±100 the full control effect; nearly all actives have a fitted effect of over 60% in size
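In this primary screen, KB-V1 cells overexpressing P-gp are incubated with library compounds (lowest to highest concentration) for 72 h at 37 degrees C before a luminescent ATP viability read.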
* = called active by the depositor; i = inactive; u = inconclusive; x = no result shown; [ ] = dose if it differs, or a comment. Compounds with a hit are over-represented: about 6.6% of the library has one in this group of screens. Unless noted, the call rests on the fitted dose curve; in most records, active means well fitted curve in the direction sought with a large enough effect; inconclusive means small, poorly fitted or top-dose-only effect, or another doubt; inactive means no such curve, though single readings can be large; an effect the other way counts as inactive or inconclusive. Potency means the concentration at half of the fitted maximal effect.

SMILES	RGS4 inh	PTAP TSG101 blk	KB-3-1 cytotox	SW480 rereplic	MCF10A rereplic	KB-V1 MDR tox
O=C(Cn1ncc(Cl)c(Cl)c1=O)NC(=O)NC1CCCCC1	-11.8%	-1.7%	u	13µM*	8.2µM*	u
O=C(CSc1nncs1)Nc1ccc(N2CCCCC2)cc1	-10.2%	-6.6%	u	-5.3%	-1.1%	16.4µM*
COc1cccc(N2CCN(C(=O)c3cnc4c(-c5ccc(F)cc5)c(C)nn4c3C)CC2)c1	-5.0%	x	i	x	x	i
COCCCNC(=S)N/N=C/c1ccc(N(C)C)cc1Cl	6.0%	-4.7%	i	29.1µM*	u	i
COc1cc(C(=O)NCc2ccc3c(c2)CCN3C(=O)c2ccncc2)cc(OC)c1OC	-2.5%	x	i	x	x	i
O=C(NCCCN1CCOCC1)C(=O)N/N=C/c1c2ccccc2cc2ccccc12	-1.1%	-3.0%	5.8µM*	23.1µM*	u	10.3µM*
O=C(CN1C(=O)/C(=C\c2ccccc2Cl)Sc2ccccc21)NCCCN1CCOCC1	47.3%	-6.5%	i	18.4µM*	18.4µM*	i
Nc1[nH]c(=O)[nH]c(=O)c1N=Nc1ccccc1Cl	23.1%	-7.8%	i	-9.3%	23.1µM*	u
COc1ccc(S(=O)(=O)Nc2ccc3oc4c(c3c2)CCCC4)cc1	-11.0%	x	i	x	x	u
CC/C(=N\Nc1ccc([N+](=O)[O-])cc1)c1ccccc1	-9.5%[11.4 µM]	0.4%	i	u	16.4µM*	i
C=CCn1c(SCc2cc(C(C)=O)ccc2OCC)nc2ccccc2c1=O	-30.4%	-0.5%	1.16µM*	1.84µM*	1.03µM*	2.31µM*
CCC12CN3CC(C)(CN(C1)C3c1ccc(O)cc1O)C2=O (stereo not given)	-9.9%	x	i	x	x	i
COc1cccc(-c2nn(-c3ccc(C)cc3)cc2C(=O)N2CCc3cc(OC)c(OC)cc3C2)c1	-4.0%	-2.8%	18.4µM*	u	u	23.1µM*
O=c1oc(-c2ccccc2)cc(Cl)c1Cl	14.6%	-0.2%	u	9.2µM*	2.91µM*	u
Cc1ccc(N2CC(c3nnc(NC(=O)c4ccco4)s3)CC2=O)cc1Cl (stereo not given)	-5.7%	x	i	x	x	u
CCn1c2ccccc2c2cc(NC(=O)CC(C)=O)ccc21	-5.8%	-1.6%	i	-40.4%	u	i
COc1cccc(-c2cc(C(=O)Nc3cc(OC)c(OC)c(OC)c3)on2)c1	19.1%	x	9.2µM*	x	x	u
COCCOC(=O)c1c(C)oc2ccc(NS(=O)(=O)c3ccc(F)cc3)cc12	-4.2%	-5.9%	i	-1.5%	0.8%	5.17µM*
COC(=O)c1ccc(-c2nc3cc(Cl)c(N)cc3s2)cc1	-0.8%	0.7%	i	u	0.651µM*	i
CC(=O)Nc1ccc(-c2ccnc3c2CC(C)(C(=O)Nc2ccc4c(c2)OCO4)O3)cc1 (stereo not given)	x	x	18.4µM*	x	x	i
CC1=Nc2ccc(C)cc2/C1=C/c1c(N)n2oc(C)cc2nc1=O	-2.4%	13.4%	u	2.4%	18.4µM*	u
Cc1ccc(S(=O)(=O)/N=C(\N)Nc2nc(C)c3cc(C)ccc3n2)cc1	10.6%	-2.2%	i	12.4%	19.3%	14.6µM*
COC(=O)c1cc(NC(=O)Nc2cccc(Cl)c2)ccc1Cl	16.7%	-9.4%	i	0.1%	-1.7%	23.1µM*
Cc1cccnc1NC(=O)c1ccc(NS(=O)(=O)c2ccc3[nH]c(=O)[nH]c3c2)cc1	9.5%	-1.0%	i	-0.6%	-0.9%	i
COc1ccc(NC(=O)c2sc3nc(C)cc(C)c3c2N)cc1	-8.4%	-2.9%	i	u	u	i
SMILES	RGS4 inh	PTAP TSG101 blk	KB-3-1 cytotox	SW480 rereplic	MCF10A rereplic	KB-V1 MDR tox
COc1ccc(C(O)C(CN2CCOCC2)c2ccccc2)cc1F (stereo not given)	-16.4%	-8.9%	i	-5.6%	u	i
O=c1c2ccccc2nc(COc2ccccc2)n1/N=C/c1cc([N+](=O)[O-])ccc1O	-4.2%	0.3%	u	6.9%	26.0%	7.31µM*
CC(=O)Nc1ccc2nc(NS(=O)(=O)c3ccc(C)cc3)sc2c1	-19.5%	-1.4%	u	-0.5%	-0.1%	i
COc1ccc2c(c1)c1c3n2CCN(C)C3=NCC1	14.1%	-3.1%	i	-11.1%	u	i
C=C1C=CS(=O)(=O)N(C(C)C(=O)OC)C1 (stereo not given)	-21.6%	x	x	x	x	x
Cc1cc(C)nc(Sc2ccc3nnc(C(F)(F)C(F)(F)C(F)(F)F)n3n2)n1	-7.7%	-5.4%	i	14.6µM*	u	i
COCCCNc1nc(NCc2ccccc2OC)c2cnn(C)c2n1	14.8%	x	i	x	x	i
Cc1nn(C)c(C)c1/C=N/NC(=O)c1csc2ccccc12	36.9%	-3.3%	i	-5.8%[9.22 µM]	-17.9%	i
CCOc1ccc(C(=O)Nc2ccc(-c3nc4ccccc4o3)cc2)cc1[N+](=O)[O-]	x	x	i	x	x	u
CC1=Nc2ccccc2/C1=C/c1c(N)n2c(S(=O)(=O)CC(C)C)nsc2nc1=O	10.3%	-2.5%	i	1.9%	14.6µM*	i
COc1ccc2cc(C3(C)NC(=O)N(CC(=O)NCCC4=CCCCC4)C3=O)ccc2c1 (stereo not given)	15.6%	-0.7%	i	10.4%	10.1%	16.4µM*
C=C1C(=O)OC2CC1C(O)CC(C)=CCCC(C)=CC(O)CC2C (stereo not given)	-8.9%	-1.9%	u	u	1.3µM*	u
Cc1c2cnn(CC(=O)NCCc3ccccc3)c(=O)c2c(C)n1Cc1ccccc1	-21.8%	x	i	x	x	i
COc1ccc(CNc2ncnc3sccc23)cc1OC	3.4%	-5.1%	u	5.1%	11.4%	16.4µM*
COc1ccc(C(=O)/C(=C\c2ccco2)N2C=CC=CC2=C(C#N)C#N)cc1	u	-6.7%	u	u	1.3µM*	7.31µM*
c1ccc(-c2nnc3sc(CN4CCc5ccccc54)cn23)cc1	-3.9%	1.4%	20.6µM*	-0.3%	-1.7%	u
COc1ccc(OC)c(NC(=O)CN2C(=O)COc3ccc(S(=O)(=O)NC4CCCC4)cc32)c1	-6.8%	x	x	x	x	x
Cc1nc2ccccc2nc1-c1csc(-c2ccccc2)n1	x	x	i	x	x	u
CCn1c2ccccc2c2cc(NC(=O)C(C)C)ccc21	16.4%	-1.8%	i	-5.0%	-5.5%	u
CCOC(=O)CSc1nc2cc(C(=O)OC)ccc2c(=O)n1CCN1CCOCC1	5.7%	-5.3%	i	-3.1%	1.4%	16.4µM*
O=C(O)CCC(=O)N1CCN(S(=O)(=O)c2ccc3ccccc3c2)CC1	-13.8%	-2.6%	i	8.7%	-0.2%	i
Cc1ccc(S(=O)(=O)c2nc(Nc3ccccc3)sc2Cl)cc1	-5.8%[11.4 µM]	-6.3%	u	6.0%	u	i
CCOc1ccc(-c2nnc(SCC(=O)Nc3ccc4c(c3)c3ccccc3n4CC)n2N)cc1	-27.7%	-4.7%	i	u	10.3µM*	i
CC(C)C1C(=O)N(Cc2cn(CC3CCCCC3)nn2)CCS(=O)(=O)N1Cc1ccc(-c2ccc(F)nc2)cc1 (stereo not given)	x	x	16.4µM*	x	x	u

Screening data as filed in PubChem.
